{"source": "PubChem BioAssay (NCATS)", "note": "Several values for one entry are separate records, joined by “and”; a condition that tells them apart may be missing. Equal entries are not always repeated. Records with an inconclusive call do not appear. More than one record can exist for a structure, and the calls need not agree. Activity calls are given as the source filed them. The call rests on the fitted dose curve; in most records, active means well fitted curve in the direction sought with a large enough effect; inconclusive means small, poorly fitted or top-dose-only effect, or another doubt; inactive means no such curve, though single readings can be large; an effect the other way counts as inactive or inconclusive. Further: nearly all actives have a fitted effect of over 70% in size. On the % scale 0 is the no-effect control and ±100 the full control effect; potency means the concentration at half of the fitted maximal effect.", "data": [{"experiment": "Primary qHTS for inhibitors of nuclear receptor binding SET domain protein 2 (NSD2) in an isogenic RCH-ACV NSD2 p.E1099K mutant (9B) (AID 1645876)", "conditions": "RCH-ACV NSD2 E1099K (9B) viability, CellTiter-Glo, 72 h; series mostly up to 44.9 µM; activity change, negative = viability loss: at the top concentration", "values": [{"smiles": "CC(=O)Oc1ccccc1C(=O)Nc1ncc([N+](=O)[O-])s1", "outcome": "inactive"}, {"smiles": "Nc1nc(=S)c2[nH]cnc2[nH]1", "Potency": "750 nM (active) and 833 nM (active)"}, {"smiles": "NC(=O)c1cccc(N)c1", "activity change, negative = viability loss": "3.19% (inactive)"}, {"smiles": "CN(C)c1ccc(C(=C2C=CC(=[N+](C)C)C=C2)c2ccc(N(C)C)cc2)cc1", "Potency": "33.5 nM (active) and 296 nM (active)"}, {"smiles": "Nc1[nH]c(=O)ncc1F", "outcome": "inactive"}, {"smiles": "NC(=O)c1ccc2[nH]ccc2c1", "activity change, negative = viability loss": "-1.97% (inactive)"}, {"smiles": "CC(C)NCC(O)c1ccc(NS(C)(=O)=O)cc1", "note": "(stereo not given)", "activity change, negative = viability loss": "0.692% (inactive)"}, {"smiles": "CNC(=O)c1cc(Oc2ccc(NC(=O)Nc3ccc(Cl)c(C(F)(F)F)c3)cc2)ccn1", "Potency": "9.34 µM (active) and 21.1 µM (active) and 5.15 µM (active)"}, {"smiles": "CO[C@@]12[C@H](COC(N)=O)C3=C(C(=O)C(C)=C(N)C3=O)N1C[C@@H]1N[C@@H]12", "activity change, negative = viability loss": "-4.1% (inactive)"}, {"smiles": "CCOC(=O)c1ccc(OC(=O)CCCCCN=C(N)N)cc1", "activity change, negative = viability loss": "-21.5% (inactive)"}, {"smiles": "CC(C)C1CCC(C(=O)N[C@H](Cc2ccccc2)C(=O)O)CC1", "note": "(stereo not given in full)", "Potency": "inactive"}, {"smiles": "CCCCS(=N)(=O)CCC(N)C(=O)O", "note": "(stereo not given)", "activity change, negative = viability loss": "1.41% [at 91.9 µM] (inactive)"}, {"smiles": "C#CCN[C@@H]1CCc2ccccc21", "outcome": "inactive"}, {"smiles": "Cc1oc(=O)oc1CN1CCN(c2cc3c(cc2F)c(=O)c(C(=O)O)c2n3C(C)S2)CC1", "note": "(stereo not given)", "Potency": "inactive"}, {"smiles": "CNCC[C@H](Oc1cccc2ccccc12)c1cccs1", "Potency": "23.7 µM (active)"}, {"smiles": "CNC1CCCN(c2c(F)cc3c(=O)c(C(=O)O)cn(C4CC4)c3c2OC)C1", "note": "(stereo not given)", "Potency": "inactive"}, {"smiles": "NS(=O)(=O)c1cc2c(cc1Cl)NC(C(Cl)Cl)NS2(=O)=O", "note": "(stereo not given)", "Potency": "inactive"}, {"smiles": "C1CCC(C(CC2CCCCN2)C2CCCCC2)CC1", "note": "(stereo not given)", "Potency": "7.42 µM (active)"}, {"smiles": "COC(=O)Nc1nc2ccc(C(=O)c3ccccc3)cc2[nH]1", "Potency": "211 nM (active) and 417 nM (active)"}, {"smiles": "CCCCOc1ccc(CC(=O)NO)cc1", "Potency": "inactive and 16.6 µM (active)"}, {"smiles": "O=C(O)c1ccc(-n2nc(-c3ccccc3O)nc2-c2ccccc2O)cc1", "Potency": "6.68 µM (active) and 4.17 µM (active)"}, {"smiles": "CCc1c2c(nc3ccc(OC(=O)N4CCC(N5CCCCC5)CC4)cc13)-c1cc3c(c(=O)n1C2)COC(=O)[C@]3(O)CC", "Potency": "750 nM (active) and 235 nM (active)"}, {"smiles": "NC1(c2ccc(-c3nc4ccn5c(=O)[nH]nc5c4cc3-c3ccccc3)cc2)CCC1", "Potency": "21.1 nM (active) and 64.9 nM (active) and 166 nM (active)"}, {"smiles": "COc1cc2nc(N3CCCN(C)CC3)nc(NC3CCN(Cc4ccccc4)CC3)c2cc1OC", "Potency": "4.17 µM (active)"}, {"smiles": "O[C@@H](CNC[C@H](O)[C@H]1CCc2cc(F)ccc2O1)[C@@H]1CCc2cc(F)ccc2O1", "Potency": "11.9 µM (active)"}]}, {"experiment": "Primary qHTS for inhibitors of nuclear receptor binding SET domain protein 2 (NSD2) in an RCH-ACV wild type WT cells (2C) (AID 1645877)", "conditions": "RCH-ACV NSD2 WT (2C) viability, CellTiter-Glo, 72 h; series mostly up to 44.9 µM; activity change, negative = cell killing: at the top concentration", "values": [{"smiles": "CC(=O)Oc1ccccc1C(=O)Nc1ncc([N+](=O)[O-])s1", "activity change, negative = cell killing": "6.02% (inactive)"}, {"smiles": "Nc1nc(=S)c2[nH]cnc2[nH]1", "Potency": "1.06 µM (active) and 742 nM (active)"}, {"smiles": "NC(=O)c1cccc(N)c1", "outcome": "inactive"}, {"smiles": "CN(C)c1ccc(C(=C2C=CC(=[N+](C)C)C=C2)c2ccc(N(C)C)cc2)cc1", "Potency": "42.2 nM (active) and 263 nM (active)"}, {"smiles": "Nc1[nH]c(=O)ncc1F", "activity change, negative = cell killing": "8.31% (inactive)"}, {"smiles": "NC(=O)c1ccc2[nH]ccc2c1", "activity change, negative = cell killing": "-10.3% (inactive)"}, {"smiles": "CC(C)NCC(O)c1ccc(NS(C)(=O)=O)cc1", "note": "(stereo not given)", "outcome": "inactive"}, {"smiles": "CNC(=O)c1cc(Oc2ccc(NC(=O)Nc3ccc(Cl)c(C(F)(F)F)c3)cc2)ccn1", "Potency": "7.42 µM (active) and 5.15 µM (active)"}, {"smiles": "CO[C@@]12[C@H](COC(N)=O)C3=C(C(=O)C(C)=C(N)C3=O)N1C[C@@H]1N[C@@H]12", "activity change, negative = cell killing": "5.73% (inactive)"}, {"smiles": "CCOC(=O)c1ccc(OC(=O)CCCCCN=C(N)N)cc1", "Potency": "23.5 µM (active)"}, {"smiles": "CC(C)C1CCC(C(=O)N[C@H](Cc2ccccc2)C(=O)O)CC1", "note": "(stereo not given in full)", "Potency": "inactive"}, {"smiles": "CCCCS(=N)(=O)CCC(N)C(=O)O", "note": "(stereo not given)", "outcome": "inactive [at 91.9 µM]"}, {"smiles": "C#CCN[C@@H]1CCc2ccccc21", "outcome": "inactive"}, {"smiles": "Cc1oc(=O)oc1CN1CCN(c2cc3c(cc2F)c(=O)c(C(=O)O)c2n3C(C)S2)CC1", "note": "(stereo not given)", "Potency": "inactive"}, {"smiles": "CNCC[C@H](Oc1cccc2ccccc12)c1cccs1", "Potency": "23.7 µM (active)"}, {"smiles": "CNC1CCCN(c2c(F)cc3c(=O)c(C(=O)O)cn(C4CC4)c3c2OC)C1", "note": "(stereo not given)", "Potency": "inactive"}, {"smiles": "NS(=O)(=O)c1cc2c(cc1Cl)NC(C(Cl)Cl)NS2(=O)=O", "note": "(stereo not given)", "Potency": "inactive"}, {"smiles": "C1CCC(C(CC2CCCCN2)C2CCCCC2)CC1", "note": "(stereo not given)", "Potency": "8.33 µM (active)"}, {"smiles": "COC(=O)Nc1nc2ccc(C(=O)c3ccccc3)cc2[nH]1", "Potency": "106 nM (active) and 372 nM (active)"}, {"smiles": "CCCCOc1ccc(CC(=O)NO)cc1", "Potency": "inactive and 16.6 µM (active)"}, {"smiles": "O=C(O)c1ccc(-n2nc(-c3ccccc3O)nc2-c2ccccc2O)cc1", "Potency": "5.31 µM (active) and 4.17 µM (active)"}, {"smiles": "CCc1c2c(nc3ccc(OC(=O)N4CCC(N5CCCCC5)CC4)cc13)-c1cc3c(c(=O)n1C2)COC(=O)[C@]3(O)CC", "Potency": "596 nM (active) and 118 nM (active)"}, {"smiles": "NC1(c2ccc(-c3nc4ccn5c(=O)[nH]nc5c4cc3-c3ccccc3)cc2)CCC1", "Potency": "21.1 nM (active) and 81.7 nM (active) and 332 nM (active)"}, {"smiles": "COc1cc2nc(N3CCCN(C)CC3)nc(NC3CCN(Cc4ccccc4)CC3)c2cc1OC", "Potency": "2.63 µM (active)"}, {"smiles": "O[C@@H](CNC[C@H](O)[C@H]1CCc2cc(F)ccc2O1)[C@@H]1CCc2cc(F)ccc2O1", "Potency": "11.9 µM (active)"}]}]}
